12-LOX inh: ALOX12 (human) lipoxygenase inhibition; 580,000 compounds, 1.1% hits; AID 1671190; P18054; purified 12hLO, xylenol orange hydroperoxide absorbance; Potency, µM (doses to about 108 µM), for inactives: at the highest dose activity change, negative = inhibition, usual class: inhibitors; also: % is scaled to controls: 0 for no effect and ±100 for the full control effect
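Purified human 12hLO (150 nM final) in 25 mM Hepes, 0.01% Triton X-100, pH 7.0 was preincubated 15 min at room temperature with compound. Then 40 uM arachidonic acid was added, 30 min. Hydroperoxide was read by Fe-XO absorbance ratio 573/405 nm.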
HP1b binding inh: blocks HP1-beta chromodomain binding to methylated histone tails; AlphaScreen HP1-beta / biotin-H3K9me3 peptide binding; Potency, µM (top dose mostly 114 µM), inactives show top-dose activity change, negative = inhibition, actives largely listed as inhibitors; 390,000 compounds, 0.56% hits; also: nearly all actives have a fitted effect of over 70% in size
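HP1-beta protein (50 nM final) preincubated 30 min at room temperature with biotinylated H3(1-18)K9me3 peptide (50 nM) in PBS pH 7.4, 0.01% Tween-20, then compound added for 30 min. AlphaScreen streptavidin donor/nickel chelate acceptor beads (10 ug/mL final), 30 min dark, luminescence read.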
JMJD2A Tudor: blocks the human JMJD2A Tudor domain; O75164; AlphaScreen JMJD2A-Tudor / H3K4me3 peptide binding; Potency, µM (top dose mostly 114 µM), for inactives: at the highest dose activity change, negative = inhibition, usual class: inhibitors; 390,000 compounds, 4.4% hits; also: % is scaled to controls: 0 for no effect and ±100 for the full control effect; nearly all actives have a fitted effect of over 50% in size
Sfp inh: Sfp phosphopantetheinyl transferase inhibition | 310,000 compounds, 3.5% hits | Biochemical Sfp PPTase activity, qHTS | Q9F4F7 | Potency, µM, without a hit: largest response in the series, negative = inhibition, usual class: inhibitors | AID 1490;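 also: the enzyme is Sfp with the accession as filed and its product quenches rhodamine fluorescence; 0% = enzyme reaction without inhibitor and -100% = no enzyme wells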
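Fluorescence-quenching assay: 15 nM Sfp-PPTase preincubated 15 min at room temperature with compound, then 5 uM rhodamine-CoA and 12.5 uM BHQ-2-labelled YbbR peptide added. Fluorescence (ex 525/em 598 nm) read at start and after 30 min; difference gives rate.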
BAZ2B block: BAZ2B (human) inhibition | Q9UIF8 | AlphaScreen BAZ2B-H3K14Ac peptide displacement | Potency, µM (highest dose often 114 µM), for the others: top-dose activity change, negative = inhibition, actives largely listed as inhibitors | 360,000 compounds, 4.4% hits | AID 504333; also: % is scaled to controls: 0 for no effect and ±100 for the full control effect; nearly all actives have a fitted effect of over 60% in size
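Protein-peptide AlphaScreen: BAZ2B 50 nM, b-H3K14Ac 50 nM, 1x PBS pH 7.4 + 0.01% Tween-20. Preincubation 30 min RT; cpd 30 min RT (top 110 uM); beads 20 min RT, light-protected.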
G9a inh: G9a (human) methyltransferase inhibition | G9a H3K9 monomethylation, AlphaScreen, 2 h | Potency, µM (top dose mostly 102 µM), without a hit: top-dose activity, negative = inhibition, actives largely listed as inhibitors | 350,000 compounds, 8.8% hits | AID 504332; also: % is scaled to controls: 0 for no effect and ±100 for the full control effect; nearly all actives have a fitted effect of over 75% in size
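AlphaScreen read-out: biotin-H3K9 peptide (500 nM) methylation by 20 nM enzyme with 20 uM SAM, 2 h at room temperature after 15 min compound preincubation; anti-monomethyl H3K9 antibody plus donor/acceptor beads, 10 min dark.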
Active calls of the source: *; ? = inconclusive; . = no result shown; [ ] = another dose, or the depositor's remark. An excerpt weighted towards active compounds, which were near 8.7% of everything screened. Calls follow the shape of the dose curve; as a rule, active = well fitted curve in the direction sought with a large enough effect; inconclusive = small, poorly fitted or top-dose-only effect, or another doubt; inactive = no such curve, though single readings can be large; an effect the other way counts as inactive or inconclusive. Potency is read from the fitted curve at half-maximal effect.

SMILES	12-LOX inh	HP1b binding inh	JMJD2A Tudor	Sfp inh	BAZ2B block	G9a inh
Cc1ccc2nc(SC(C)C(=O)N3CCCCC3)[nH]c2c1 (configuration not stated)	-3%	50%	-11%	17%	-15%	-24%
CCn1c(SCC(=O)c2ccc(Br)cc2)nnc1C(C)NC(=O)Cc1ccc(OC)cc1 (configuration not stated)	1%	1%	-1%	2%	5%	7%
Cn1c(=O)c2c(nc(CN3CCN(Cc4ccccc4)CC3)n2Cc2cccc(Cl)c2)n(C)c1=O	5%	22%	-29%	-1%	-39%	40µM*
O=C(NCC1COc2ccccc2O1)c1cc(S(=O)(=O)N2CCOCC2)c(Cl)cc1Cl (configuration not stated)	?	19%	-18%	.	16%	32µM*
CC(Sc1ccccc1)C(=O)N(Cc1ccco1)c1c(N)n(Cc2ccccc2)c(=O)[nH]c1=O (configuration not stated)	-13%	.	.	.	.	.
CCCCN1C(SCC(=O)OCC)=NS(=O)(=O)c2ccccc21	-14%	.	.	.	.	.
O=C1/C(=C/c2cccnc2)SC(=S)N1Nc1ccccc1	65%	19%	-7%	-25%	?	40µM*
CCCCC(=O)Nc1cc([N+](=O)[O-])ccc1Cl	9%	19%	-3%	9%	8%	6%[59 µM]
CC1(c2nnc(-c3cccc(Cl)c3)o2)CC(c2cccc([N+](=O)[O-])c2)=NO1 (configuration not stated)	?	3%	?	2%	-35%	45µM*
Oc1ccccc1C1=Nc2ncnn2C(c2ccc(F)cc2)C1 (configuration not stated)	0%	33%	-20%	-18%	56µM*	25µM*
O=C(NNC(=S)Nc1ccccc1)c1ccc2ncccc2c1	0%	10%	-21%	-11%	10%	28µM*
CCOC(=O)/C=C1\CN(CCC(C)C)S(=O)(=O)c2ccccc21	5%	30%	-5%	0%	12%	35µM*
CCn1nnc(NC(=O)c2ccc(-c3ccc(Cl)cc3)o2)n1	0%	33%	?	?	-6%	45µM*
CCOc1ccc(OCC)c(NC(=O)Cn2cccc2)c1	-1%	14%	-12%	9%	-36%	-8%[59 µM]
CC(C)c1ccc(S(=O)(=O)c2cnc(SCC(=O)Nc3ccc(F)cc3F)nc2N)cc1	-15%	20%	-10%	.	-4%	6%[59 µM]
COCCOC1CCN(C(=O)COc2ccc(C)cc2)CC1	4%	.	.	.	.	.
O=C(c1cccnc1OC1CCN(S(=O)(=O)Cc2ccccc2)C1)N1CCOCC1 (configuration not stated)	20%	.	.	.	.	.
Cc1ccc(OCC(=O)Nc2nnc(S(=O)(=O)N3CCCCCC3)s2)cc1C	3%	37%	-4%	-1%	-37%	.
O=C1NC(=S)S/C1=C\c1ccc(SCc2ccco2)o1	.	11µM*	6.3µM*	20µM*	18µM*	10µM*
COC(=O)C1=C(C)Nc2[nH]c(=S)[nH]c(=O)c2C1c1ccc(OC)cc1 (configuration not stated)	25µM*	14%	?	40µM*	?	8.9µM*
COc1ccc(/C=N/NC(=S)Nc2ccccc2)cc1	50µM*	15%	-7%	-12%	?	105%[12.7 µM]
CC(C)c1nc2cc(NC(=O)C[C@H]3NC(=O)c4ccccc4NC3=O)ccc2n1C	30%	.	.	.	.	.
COC(=O)c1cc(Br)c(=O)n(CCN2CCCCC2)c1	0%	14%	-15%	20%	-1%	-4%[59 µM]
CCOC(=O)c1c(C)[nH]c(N=Nc2cccc(C)c2)c1C	-15%	?	25µM*	-10%	25µM*	?
O=C(O)c1ccccc1N/N=C/c1c(Sc2nnnn2-c2ccccc2)nc2ccccn2c1=O	22%	-25%	?	6%	45µM*	40µM*
N#Cc1cccc(NC(=O)CSc2nnc(-c3ccc(F)cc3)n2CC2CCCO2)c1 (configuration not stated)	22%	.	.	.	.	.
Cc1nc(N=Nc2ccc(C(=O)O)cc2)c(COP(=O)(O)O)c(C=O)c1O	.	.	.	.	.	40µM*
CN(C)CCCN(C(=O)COc1ccc(Cl)cc1)c1nc2cc3c(cc2s1)OCO3	?	-9%	?	-10%	?	71µM*
Cc1cc(NS(=O)(=O)c2ccc(NC(=O)c3ccc(Cl)cc3Cl)cc2)no1	0%	63%	-5%	7%	-1%	1%

Compound activity deposited in PubChem by National Center for Advancing Translational Sciences (NCATS).
